# Measured values reported in PubChem BioAssay (Tox21).
# “And” between values parts separate entries of the source, which are not always exact repeats. Equal values may be shown once. Records with an inconclusive call do not appear. Where a call stands in place of a potency, no number is given. Values without a mark were called inactive. The source made the active and inactive calls. Calls come from the whole dose curve; as a rule, active = well fitted cell-killing curve with a large enough effect in the repeat runs; inconclusive = weak or mixed curves, or effect the other way; inactive = flat fitted curve, though single readings scatter.
# Experiment: qHTS assay to identify small molecule agonists of the constitutive androstane receptor (CAR) signaling pathway - cell viability counter screen (AID 1224836)
# Conditions: HepG2-CYP2B6-hCAR viability, CellTiter-Fluor, 23 h, PK11195 added to every well; series mostly up to 92.4 µM
# In short: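 23 h treatment, 37 C, 5% CO2. Cell line: HepG2 stably expressing hCAR with a CYP2B6-2.2kb construct. Co-treatment: PK11195, 0.75 uM final. Read-out: CellTiter-Fluor fluorescence intensity.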
# Note: nearly all actives have a fitted effect of over 45% in size.
# Potency is the fitted concentration of half-maximal effect.
SMILES,"viability change, negative = cytotoxic",Potency
CC(NN)c1ccccc1 (centres undefined),-0.8% [at 19 µM],
Nc1ccc(N)c2ccccc12,,30.6 µM (active)
CC1(C)CCC(C)(C)c2cc(C(=O)Nc3ccc(C(=O)O)cc3)ccc21,,inactive
Nc1cc(C(F)(F)F)ccc1S,,inactive
Cc1cccc(S(=O)(=O)O)c1C,,inactive
c1ccc(CSCc2ccccc2)cc1,,inactive
COC(=O)c1cc(Cl)ccc1OC,,inactive
CCCCCCCC(=O)[O-].CCCCCCCC(=O)[O-].[Zn+2],,inactive
O=C(c1ccc(F)cc1)C1CCN(CCn2c(=O)[nH]c3ccccc3c2=O)CC1,,inactive
CCCC/C=C/CCCCO,,inactive
CCCCCCCC[P+](CCCCCCCC)(CCCCCCCC)CCCCCCCC,,1.92 µM (active)
CCCCCCCCCCCC[N+](C)(C)CCCCCCCCCCCC,,27.3 µM (active)
CC(C)C(C)(C)C(C)(C)C(C)(C)S,,inactive
O=C(c1ccc(O)cc1O)c1ccc(O)cc1O,,inactive
CC(C)CCCCCCCCCCCCCCC(=O)O,,inactive

# Experiment: qHTS assay to identify small molecule antagonists of the constitutive androstane receptor (CAR) signaling pathway - cell viability counter screen (AID 1224837)
# Conditions: HepG2-CYP2B6-hCAR viability, CellTiter-Fluor, 23 h, co-treated with 50 nM CITCO; series mostly up to 92.4 µM
# In short: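 Counter screen run in HepG2-CYP2B6-hCAR cells: 4 hr settle, compound titration (15 concentrations) with 50 nM CITCO, 23 hr at 37 C/5% CO2, CellTiter-Fluor fluorescence.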
SMILES,Potency,"activity change, negative = cytotoxicity"
C=CC(=O)OCC(CO)(COC(=O)C=C)COC(=O)C=C,9.72 µM (active) and 24.3 µM (active),
CNC(=O)c1ccccc1,inactive,
Oc1ccc2c(c1)-c1ccccc1C2,inactive,
CCc1cc(Cc2cc(CC)c(N)c(CC)c2)cc(CC)c1N,inactive,
CCC(CN)=C(c1ccccc1)c1ccccc1,inactive,
COC(=O)C1=C(C)NC(C)=C(C(=O)OCCc2ccc(N3CCN(C(c4ccccc4)c4ccccc4)CC3)cc2)C1c1cccc([N+](=O)[O-])c1 (centres undefined),inactive,
C[C@]12CCC(=O)C=C1CC[C@@H]1[C@@H]2[C@@H](O)C[C@@]2(C)[C@H]1CC[C@]2(O)C(=O)COC(=O)CCC(=O)O,inactive,
NC(=O)CC[C@@H]1NC(=O)[C@H](Cc2ccccc2)NC(=O)[C@H](Cc2ccc(O)cc2)NC(=O)CCSSC[C@@H](C(=O)N2CCC[C@H]2C(=O)N[C@@H](CCCN=C(N)N)C(=O)NCC(N)=O)NC(=O)[C@H](CC(N)=O)NC1=O,inactive,
COc1cccc(N)c1,inactive,
CC(C)(C)C(=O)OCOC(=O)[C@@H]1N2C(=O)[C@@H](NC(=O)[C@H](N)c3ccccc3)[C@H]2SC1(C)C,inactive,
CC(NN)c1ccccc1 (centres undefined),,5.95% [at 19 µM]
Nc1ccc(N)c2ccccc12,30.6 µM (active),
CC1(C)CCC(C)(C)c2cc(C(=O)Nc3ccc(C(=O)O)cc3)ccc21,inactive,
Nc1cc(C(F)(F)F)ccc1S,inactive,
Cc1cccc(S(=O)(=O)O)c1C,inactive,
COC(=O)c1cc(Cl)ccc1OC,inactive,
CCCCCCCC(=O)[O-].CCCCCCCC(=O)[O-].[Zn+2],inactive,
O=C(c1ccc(F)cc1)C1CCN(CCn2c(=O)[nH]c3ccccc3c2=O)CC1,inactive,
CCCC/C=C/CCCCO,inactive,
CCCCCCCC[P+](CCCCCCCC)(CCCCCCCC)CCCCCCCC,3.83 µM (active),
CCCCCCCCCCCC[N+](C)(C)CCCCCCCCCCCC,24.3 µM (active),
CC(C)C(C)(C)C(C)(C)C(C)(C)S,inactive,
O=C(c1ccc(O)cc1O)c1ccc(O)cc1O,inactive,
CC(C)CCCCCCCCCCCCCCC(=O)O,inactive,
